Only some compounds are listed: those with a hit (about 2.1% of all), similar ones and a draw of the others.
Calb FLC: C. albicans growth modulation with fluconazole; C. albicans CaCi-2 (fluconazole-resistant clinical isolate) + fluconazole, Alamar Blue growth, 48 h; growth inhibition, % (concentration not given with the values); hit rate 0.57% among 300,000; AID 1979;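 active = growth inhibition above about 58% in most replicates, limit read from the data, passing the limit was not always enough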;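 note: all wells also contain fluconazole at 8 µg/ml as a sub-toxic cotreatment; 0% = median of DMSO wells and 100% = median of geldanamycin control wells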
Rin1 Abl inh: inhibitors of human Rin1-Abl protein interaction. P00519+Q13671. TR-FRET Rin1/Abl binding, biochemical. inhibition, % at 7.35 µM. hit rate 0.4% among 360,000; in the data active = inhibition above about 5%, passing the limit was not always enough
PfM18AAP inh: blocks P. falciparum M18 aspartyl aminopeptidase. recombinant PfM18AAP, H-Glu-NHMec fluorogenic cleavage. inhibition, % at 7.35 µM. hit rate 1.2% among 290,000. AID 1822;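 active = inhibition above the campaign mean inhibition over all tested compounds plus 3 SD, cut at about 28% in these data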;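 note: 0% = plate median of test compound wells and 100% = 2 mM ZnCl2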
CTSL1 counter: cathepsin L1 inhibition, PFM18AAP counter-screen | recombinant F. hepatica cathepsin L1, Z-Leu-Arg-MCA fluorescence | inhibition, % at 5.96 µM | hit rate 0.49% among 300,000;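 active = inhibition above the mean of all tested compounds plus 3 SD, set per screening campaign, cut at about 17% in these data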;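 note: 0% = plate median of test compound wells and 100% = 1 µM Z-Phe-Ala-diazomethylketone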
* marks the source's active call; other numbers are inactive results; ? = inconclusive; . = no result shown.

SMILES	Calb FLC	Rin1 Abl inh	PfM18AAP inh	CTSL1 counter
S=c1[nH]c(-c2ccccc2)cn1/N=C/c1ccc(Br)cc1	3	3	19	0
O=C1c2ccccc2C(=O)C12OC2c1ccc(Cl)cc1Cl (centres undefined)	.	7.2*	18	-1
O=C(c1ccccc1)c1c[nH]c(C(=O)NNc2ccccc2)c1	99*	0	14	-1
COC(C[C@H]1O[C@H]1C(=O)[C@H](C)OCc1ccccc1)OC	-9	1	.	76*
N/C(Cc1ccc(Cl)cc1Cl)=N\OC(=O)c1ccccc1	118*	-1	-1	-1
COC(=O)/C=C1/S/C(=N/NC(=O)c2ccc(Cl)cc2Cl)NC1=O	6	0	2	4
FC(F)(F)c1ccccc1/C=N/n1c(COc2ccccc2)n[nH]c1=S	8	2	28*	1
N#Cc1c(NC(=S)NC(=O)c2ccccc2)sc2c1CCN(CCc1ccccc1)C2	-15	.	2	4
Cc1ccc(C(=O)NC(=S)NNC(=O)COc2ccccc2C)cc1	-28	2	4	-4
CN(/N=C/c1cc(Cl)ccc1O)C1=NS(=O)(=O)c2ccccc21	9	-1	-14	5
COC(=O)c1ccc(C(=O)N2CCCC(C)(C(=O)NS(=O)(=O)C3CC3)C2)cc1 (centres undefined)	.	-2	.	.
Cc1cc2oc3ccc(NCCCN4CCOCC4)cc3c(=O)c2cc1C	-9	-3	.	-1
O=C(/C=C/c1ccccc1O)c1ccco1	29	-2	20	3
O=C(Nc1ccnn1C1CCN(C(=O)c2cccc(C(F)(F)F)c2)CC1)C1CC1	-12	0	6	.
CCc1nnc(NC(=O)CN2CCN(c3nc(-c4ccccc4)cs3)CC2)s1	90*	-2	4	0
Cc1ccc(C(=O)C[n+]2cc(-c3ccc(C)cc3)n3c2CCCCC3)cc1	88*	3	8	-7
CC(=O)Nc1ccc(NC2=C/C(=N/S(=O)(=O)c3cccs3)c3ccccc3C2=O)cc1	?	4	-8	102*
CNC(=O)CSc1nnc(-c2ccco2)n1-c1cccc(OC)c1	4	0	4	-5
CCCC(=O)NC(c1ccc(C)cc1)c1ccc2cccnc2c1O (centres undefined)	86*	5	10	1
O=C(CN1CCN(c2ccccc2F)CC1)Nc1nnc(C(F)(F)F)s1	86*	0	9	-6
CSc1ccc(S(=O)(=O)N2CCC(C(=O)NCc3cccnc3)CC2)cc1	1	6	4	-7
CCOC(=O)CNC(=S)n1cnc(N)n1	29	2	57*	-7
Cc1ccc(OCCCC(=O)Nc2nc3ccccc3[nH]2)cc1	110*	3	-4	-1
C=C(C)Cn1c(SCC(=O)N/N=C/c2c(O)ccc3ccccc23)nc2ccccc2c1=O	2	0	3	-4
Cc1cccc(/N=C/c2nc(-c3ccccc3Br)oc2O)n1	18	1	-3	67*
SMILES	Calb FLC	Rin1 Abl inh	PfM18AAP inh	CTSL1 counter
NNC(=O)c1cc(-c2cccs2)nc2ccccc12	104*	-5	5	2
O=C(O)CC1=C(Nc2ccccc2)C(=O)N(c2ccccc2)C1c1ccc(Br)cc1 (centres undefined)	-2	0	8	2
COc1ccc(C(=O)NC2=NCCS2)cc1S(=O)(=O)N1CCCCC1C (centres undefined)	-21	2	-12	1
COc1ccccc1NC(=O)CN1CCN(c2ccccc2OC)CC1	63*	1	5	-9
Cc1sc(NC(=O)CN2C(=O)NC3(CCCC3)C2=O)nc1-c1ccc(F)cc1	-15	3	.	-2
CCOC(=O)C(NCCc1ccccc1F)(NC(C)=O)C(F)(F)F (centres undefined)	-5	0	0	-1
CCc1ccccc1-n1c(-c2ccncc2)n[nH]c1=S	8	0	30*	0
C[C@]12C=CC(=O)C=C1CC[C@@H]1[C@@H]2[C@@H](O)C[C@@]2(C)[C@H]1CC[C@]2(O)C(=O)COC(=O)CCC(=O)NCCc1ccc(O)cc1	2	5	5	.
O=C1NN(c2ccc(F)cc2)C(=O)/C1=C/c1cccs1	101*	-2	5	-2
Cc1ccc(C(C)C)c(OCc2ccc(C(=O)N/N=C/c3ccc(O)c(O)c3)cc2)c1	-4	7	18	-1
CC1CCN(S(=O)(=O)c2ccc3c4c2CC(=O)N4CC(C)S3)CC1 (centres undefined)	-6	5	6	31*
CCCCC(=O)NC(c1ccc(N(CC)CC)cc1)c1ccc2cccnc2c1O (centres undefined)	121*	3	-1	-3
O=C(NC(=S)Nn1cnc2c(cnn2-c2ccccc2)c1=O)c1ccc(Cl)cc1	101*	0	-2	0
O=C1c2cccnc2C(Nc2ccc(Br)cc2Br)N1Cc1cccs1 (centres undefined)	0	.	3	1
Cc1ccc(C2CC2C(=O)NNC(=S)Nc2cccc(Cl)c2)cc1 (centres undefined)	112*	-4	-6	4
Nc1ccccc1Nc1ccccc1	7	-6	15	19*
O=C(O)c1ccc(N/N=C/c2ccc(-c3ccc(Br)cc3)o2)cc1	17	12*	7	2
O=C(Nc1nc2c(Cl)cccc2s1)c1ccc([N+](=O)[O-])o1	-2	-2	2	0
COc1cc(NC(=O)CSc2nc3c(C)ccc(C)c3cc2C)c(C(=O)O)cc1OC	-2	-3	-6	-1
Cc1[nH]nc(Nc2ccc(O)cc2)c1[N+](=O)[O-]	40	-4	31*	4
CCN(c1ccccc1)c1nc(=O)c2cccnc2s1	14	2	9	-4
CCCCCC(=O)Nc1ccc(-c2nnc3n2CCCCC3)cc1	-30	1	-11	-2
O=C(C=Cc1cccs1)c1ccccc1	.	2	.	.
CCCn1nc([N+](=O)[O-])c(C(C#N)c2nc3ccccc3s2)c(Cl)c1=O (centres undefined)	99*	5	6	3
CC(C)C(=O)NNC(=O)CN1CCN(c2nc(-c3ccccc3)cs2)CC1	-20	3	2	3
SMILES	Calb FLC	Rin1 Abl inh	PfM18AAP inh	CTSL1 counter
Cc1ccc(S(=O)(=O)N2CCC3(CC2)OCCN3S(=O)(=O)c2c(C)cc(C)cc2C)cc1	-5	0	.	0
O=C(CSc1nnc(-c2ccccn2)o1)Nc1ccc(F)cc1	6	-5	6	1
O=C1CCCN1CCCN1CC(C(=O)N(CCO)Cc2ccccc2)CCC1=O (centres undefined)	3	4	-3	0
COc1cc(CNc2ccc3c(c2)CCC3)cc(OC)c1O	5	-1	38*	0
Cc1cccc(C)c1OCc1nnc(SCC(=O)Nc2nccs2)o1	4	-1	28*	2
O=C(Nc1ccccc1)c1cc([N+](=O)[O-])ccc1Cl	.	-3	.	-2
O=C(NC(=C(Cl)Cl)S(=O)(=O)c1ccc(Cl)cc1)c1ccccc1	-6	-4	10	30*
COc1ccc(C)cc1NS(=O)(=O)c1cn(C)nc1C	-16	7	3	-2
CCOC(=O)C1CCN(C(=O)COC(=O)CNC(=O)c2ccc(OC)cc2)CC1	-2	0	-4	-14
O=C(Nc1ccnn1C1CCN(CCCC2CCCC2)CC1)c1ccccc1Cl	0	-2	-6	3
O=C(COC(=O)c1c[nH]c(=O)[nH]c1=O)Nc1cccc([N+](=O)[O-])c1	.	1	.	.
COc1cccc(/C=N/Nc2ncnc3scc(-c4ccccc4)c23)c1O	109*	-2	-4	1
O=C(NC(=S)NNC(=O)c1cc2ccccc2cc1O)c1ccco1	83*	2	20	4
O=C1CC(=C2c3ccccc3-c3ccccc32)C(=O)N1CCN1CCN(c2cccc(Cl)c2)CC1	-13	5	-15	0

Assay outcomes from PubChem.
